Test results reported in PubChem BioAssay.
Records with an inconclusive call do not appear. Calls of active or inactive are those of the source.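 The calls were made as follows, unless noted: active = normalized viability below 100% at a tested concentration; inactive = the rest.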

How the values were obtained:
[1] = growth inhibition of DIPG glioma cells, dose response, cell-based, JHH-DIPG-1, MIPE4.0, CellTiter-Glo, qHTS (AID 1347062; cut-off not given, nearly all actives have AC50 up to about 27 µM;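 as to AC50: cells exposed to compound for two days before readout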); details: JHH-DIPG-1 viability, CellTiter-Glo ATP luminescence
[2] = growth inhibition of DIPG glioma cells, dose response, cell-based, SU-DIPG-IV, MIPE4.0, CellTiter-Glo, qHTS (AID 1347063; cut-off not given, nearly all actives have AC50 up to about 30 µM;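 also: compound exposure lasted 48 hours before the viability readout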); details: SU-DIPG-IV viability, CellTiter-Glo ATP luminescence
[3] = growth inhibition of DIPG glioma cells, dose response, cell-based, SU-DIPG-XIII, MIPE5.0, CellTiter-Glo, qHTS (AID 1347064; cut-off not given, nearly all actives have AC50 up to about 23 µM;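 as to AC50: cells exposed to compound for 48 hours before the viability read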); details: SU-DIPG-XIII viability, CellTiter-Glo ATP luminescence
[4] = viability loss in pontine glioma line – cell-based, SU-DIPG-XXV, MIPE5.0, CellTiter-Glo, qHTS, dose response (AID 1347065; cut-off not given, nearly all actives have AC50 up to about 26 µM;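 also: cells exposed to compound for 48 hours before ATP readout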); details: CellTiter-Glo ATP luminescence
[5] = JHH-DIPG-1 glioma cell viability, MIPE5.0 library, CellTiter-Glo luminescence, qHTS (AID 1347067; cut-off not given, nearly all actives have AC50 up to about 26 µM;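 also: cells exposed to compound for 48 hours before readout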); details: JHH-DIPG-1 glioma viability, CellTiter-Glo ATP luminescence
[6] = SU-DIPG-XXV glioma cell viability, MIPE5.0 library, qHTS (AID 1347068; cut-off not given, nearly all actives have IC50 up to about 30 µM;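 as to IC50: cells exposed to compound for 48 hours before viability readout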)
[7] = modifiers of HSF1 nuclear foci, imaging, Selleck Cancer Library (AID 1347162; in the data active = plate-normalised HSF1 focus index below about 0.46); details: human cells, at 10 µM; SSMD: measured here: HSF1 foci SSMD mean; cell count: measured here: cell number; plate-normalised HSF1 focus index: stronger effect = lower value
[8] = growth inhibition of DIPG glioma cells, dose response, cell-based, SU-DIPG-XIII, MIPE4.0, CellTiter-Glo, qHTS (AID 1347061; cut-off not given, nearly all actives have AC50 up to about 37 µM;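 also: cells exposed to compound for 48 hours before readout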); details: SU-DIPG-XIII viability, CellTiter-Glo ATP luminescence
[9] = SU-DIPG-VI glioma cell viability, MIPE4.0 library, CellTiter-Glo luminescence, qHTS (AID 1347066; cut-off not given, nearly all actives have AC50 up to about 30 µM;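 also: cells exposed to compound for 48 hours before readout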); details: CellTiter-Glo ATP luminescence
[10] = sensitizers of A549 cells to miR-34 induction, primary screen, imaging, A549 dox-inducible miR-34, nuclei and caspase counts (AID 1347080;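 active = compounds whose cell count with miR-34 switched on is under 0.7 times the count with it off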); details: A549 miR-34 inducible, Hoechst nuclei count, 48 h
[11] = survival rescue of mitochondrial mutant cells in low glucose, primary screen, MELAS cybrids, Rieske KO mouse fibroblasts, CellTiter-Glo (AID 1508586;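 active = mean z-score across replicates of 1.96 or higher in either the MELAS or the Rieske mutant cell line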;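 also: z relative to plate mean and SD of compound and empty wells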)
[12] = ovarian cancer cell viability with rucaparib, profiling panel, oncology-focused library, rucaparib conditional (AID 1508598); details: patient-derived ovarian cancer cells, CellTiter-Glo viability, 144 h, stronger effect = lower value
[13] = stronger effect = lower value, cell number ratio, induced over uninduced
[14] = measured here: relative caspase fold change +Dox/-Dox
[15] = measured here: total cells with miR-34 induction, stronger effect = lower value
[16] = measured here: total cells without miR-34 induction
[17] = MELAS cybrid survival, CellTiter-Glo 48 h, stronger effect = higher value
[18] = Rieske KO mouse fibroblast survival, CellTiter-Glo 72 h

Cn1cc(-c2[nH]c3cc(NC(=O)[C@H](N)C4CCCCC4)cc4c3c2C=NNC4=O)cn1
6990: cell count [7]
active: AC50 [1] 0.418 µM | AC50 [2] 1.18 µM | AC50 [3] 2.09 µM | AC50 [4] 1.18 µM | AC50 [5] 16.6 µM | IC50 [6] 4.68 µM
inactive: plate-normalised HSF1 focus index [7] 0.932
-1.12: SSMD [7]

Nc1cccc(S(=O)(=O)N2CCCN(S(=O)(=O)c3ccc4c(c3)OCCO4)CC2)c1
inactive: outcome [8] | outcome [9] | outcome [6]

CCCS(=O)(=O)Nc1ccc(F)c(C(=O)c2c[nH]c3ncc(-c4ccc(Cl)cc4)cc23)c1F
7100: cell count [10, 16]
2.8: SSMD [7]
1: fold change [10, 14]
-0.424: z-score [11, 18]
inactive: outcome [1] | outcome [3] | outcome [9] | outcome [6] | fold change [10, 13] 0.763 | plate-normalised HSF1 focus index [7] 1.15 | z-score [11, 17] -0.461 | viability ([12]; at 0.000305 µM, OCI-C5x cells, with rucaparib 10 µM, 100% = cells with rucaparib alone) 120% | viability ([12]; at 0.00122 µM, OCI-C5x cells, with rucaparib 10 µM, 100% = cells with rucaparib alone) 112% | viability ([12]; at 0.00122 µM, OCI-C5x cells, without rucaparib) 111% | viability ([12]; at 0.00488 µM, OCI-C5x cells, with rucaparib 10 µM, 100% = cells with rucaparib alone) 123% | viability ([12]; at 0.00488 µM, OCI-C5x cells, without rucaparib) 106% | viability ([12]; at 0.00488 µM, OCI-P5x cells, with rucaparib 20 µM, 100% = cells with rucaparib alone) 103% | viability ([12]; at 0.0195 µM, OCI-C5x cells, with rucaparib 10 µM, 100% = cells with rucaparib alone) 107% | viability ([12]; at 0.0195 µM, OCI-C5x cells, without rucaparib) 107% | viability ([12]; at 0.0195 µM, OCI-P5x cells, with rucaparib 20 µM, 100% = cells with rucaparib alone) 107% | viability ([12]; at 0.0195 µM, OCI-P5x cells, without rucaparib) 102% | viability ([12]; at 0.0781 µM, OCI-C5x cells, with rucaparib 10 µM, 100% = cells with rucaparib alone) 105% | viability ([12]; at 0.0781 µM, OCI-C5x cells, without rucaparib) 107% | viability ([12]; at 0.0781 µM, OCI-P5x cells, with rucaparib 20 µM, 100% = cells with rucaparib alone) 103% | viability ([12]; at 0.0781 µM, OCI-P5x cells, without rucaparib) 104% | viability ([12]; at 0.313 µM, OCI-C5x cells, with rucaparib 10 µM, 100% = cells with rucaparib alone) 106% | viability ([12]; at 0.313 µM, OCI-C5x cells, without rucaparib) 107% | viability ([12]; at 0.313 µM, OCI-P5x cells, without rucaparib) 105% | viability ([12]; at 5 µM, OCI-C5x cells, without rucaparib) 105%
active: AC50 [2] 14.8 µM | viability ([12]; at 0.000305 µM, OCI-C5x cells, without rucaparib) 96.8% | viability ([12]; at 0.000305 µM, OCI-P5x cells, with rucaparib 20 µM, 100% = cells with rucaparib alone) 95.6% | viability ([12]; at 0.000305 µM, OCI-P5x cells, without rucaparib) 93% | viability ([12]; at 0.00122 µM, OCI-P5x cells, with rucaparib 20 µM, 100% = cells with rucaparib alone) 99.5% | viability ([12]; at 0.00122 µM, OCI-P5x cells, without rucaparib) 96.2% | viability ([12]; at 0.00488 µM, OCI-P5x cells, without rucaparib) 99% | viability ([12]; at 0.313 µM, OCI-P5x cells, with rucaparib 20 µM, 100% = cells with rucaparib alone) 93.7% | viability ([12]; at 1.25 µM, OCI-C5x cells, with rucaparib 10 µM, 100% = cells with rucaparib alone) 49.6% | viability ([12]; at 1.25 µM, OCI-C5x cells, without rucaparib) 35% | viability ([12]; at 1.25 µM, OCI-P5x cells, with rucaparib 20 µM, 100% = cells with rucaparib alone) 45.5% | viability ([12]; at 1.25 µM, OCI-P5x cells, without rucaparib) 10.7% | viability ([12]; at 5 µM, OCI-C5x cells, with rucaparib 10 µM, 100% = cells with rucaparib alone) 97.9% | viability ([12]; at 5 µM, OCI-P5x cells, with rucaparib 20 µM, 100% = cells with rucaparib alone) 49.3% | viability ([12]; at 5 µM, OCI-P5x cells, without rucaparib) 16.3%
6960: cell count [7]
5420: cell count [10, 15]

C[C@H](NC(=O)[C@@H](O)c1cc(F)cc(F)c1)C(=O)N[C@@H]1C(=O)N(C)c2ccccc2-c2ccccc21
inactive: outcome [1] | outcome [2] | outcome [3] | outcome [9] | outcome [5] | outcome [6]

COc1ccc(Cn2ccc3ccc(C(=O)NO)cc32)cc1
5300: cell count [10, 15]
0.954: fold change [10, 14]
inactive: outcome [1] | outcome [2] | outcome [4] | outcome [9] | outcome [5] | fold change [10, 13] 0.793 | z-score [11, 17] -0.343
0.636: z-score [11, 18]
6690: cell count [10, 16]

NC1(Cc2ccc(Cl)cc2)CCN(c2ncnc3[nH]ccc23)CC1
7540: cell count [10, 16]
0.525: fold change [10, 14]
-1.1: z-score [11, 18]
active: AC50 [1] 20.9 µM | AC50 [2] 11.8 µM | AC50 [3] 14.8 µM | AC50 [4] 14.8 µM
7470: cell count [10, 15]
inactive: fold change [10, 13] 0.99 | z-score [11, 17] -0.165
